# Reference: article PMC9174471
# Biological target: Histone H4 (UniProt P62805)
# Assay: cross-link between two proteins; cross-linking mass spectrometry
substance,measurement,value
"ADP/ATP translocase 3, P12236",listed as a hit,yes
